Results: the supplement of paper PMC10811239

Assays:
[1] = tested on: LEGO organoid PTCC (PTEN-/-; TP53-/-; CDKN2A-/-; CDKN2B-/-); assay: bioluminescence (viable cell) signal fold change after vs before treatment, normalised to DMSO (ratio); higher = more tumour cell growth / less inhibition; details: 10 µM; treatment time 6 days
Method: (§1)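 Luc2-labelled iPSC-derived glioblastoma-like organoids (LEGOs, genotypes PT = PTEN-/-;TP53-/-, PTCC = plus CDKN2A/B-/-, PTN = plus NF1-/-) were treated with 10 uM drug for 6 days (applied every other day) at 37 C. Bioluminescence imaging was done before treatment and 2 days after the last dose. BLI signals were normalised to the DMSO control on the same day and then to the pre-treatment signal (N=3).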

[2] = tested on: LEGO organoid PTN (PTEN-/-; TP53-/-; NF1-/-); assay: as above; details: 10 µM; treatment time 6 days
Method: as §1

SMILES	bioluminescence [1]	bioluminescence [2]
CC(C)NCC(O)COc1ccc(CC(N)=O)cc1 (centres undefined) [Atenolol]	0.484	0.649
CN(C)CCOC(C)(c1ccccc1)c1ccccn1.O=C(O)CCC(=O)O (centres undefined) [Doxylamine succinate]	1.17	0.999
C[C@@H]1C[C@H]2[C@@H]3CCC4=CC(=O)C=C[C@]4(C)[C@@]3(F)[C@@H](O)C[C@]2(C)[C@@]1(O)C(=O)CO [Dexamethasone]	1.28	1.71
CC(C)(S)[C@@H](N)C(=O)O [d-penicillamin]	0.914	1.11
O=C(CCCN1CC=C(n2c(=O)[nH]c3ccccc32)CC1)c1ccc(F)cc1 [Droperidol]	0.69	0.372
CNC(=O)c1cc(Oc2ccc(NC(=O)Nc3ccc(Cl)c(C(F)(F)F)c3)cc2)ccn1.Cc1ccc(S(=O)(=O)O)cc1 [Sorafenib tosylate]	0.343	0.504
CCN(CC)CC#CCOC(=O)C(O)(c1ccccc1)C1CCCCC1 (centres undefined) [Oxybutynin]	0.776	1.53
NC(=O)c1ncn([C@@H]2O[C@H](CO)[C@@H](O)[C@H]2O)n1 [Ribavirin]	1.89	0.822
Cl.NC12CC3CC(CC(C3)C1)C2 [Amantadine hydrochloride]	1.07	3.32
CO/N=C(\C(=O)N[C@@H]1C(=O)N2C(C(=O)[O-])=C(C[N+]3(C)CCCC3)CS[C@H]12)c1csc(N)n1.Cl.Cl.O [Cefepime Dihydrochloride Monohydrate]	0.833	1.59
Cc1cc(NS(=O)(=O)c2ccc(N)cc2)no1 [Sulfamethoxazole]	1.56	1.8
CC[C@H](C)C(=O)O[C@H]1C[C@@H](C)C=C2C=C[C@H](C)[C@H](CC[C@@H]3C[C@@H](O)CC(=O)O3)[C@H]21 [Lovastatin]	1.02	0.3
